PubChem BioAssay AID651956 (Broad Institute, 2012)
Results with a measured potency or affinity are listed apart. Inconclusive results are not listed. Calls of active or inactive are those of the source.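 The calls were made as follows: active = in every test run, a fitted half-maximal concentration for signal decrease at or below twice the highest tested concentration; inconclusive = runs disagree, flat 30 to 70% decrease, or poor fit; inactive = the rest.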

assay: activation of miR-122 Renilla sensor silencing – cell-based, Huh7 psiCHECK-miR122, Renilla luciferase, cherry-picked, dose response (AID 651956); conditions: Huh7 psiCHECK-miR122 Renilla luciferase reporter, 48 h; series mostly up to 35 µM;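 also: Renilla luciferase from a miR-122 sensor reporter so lower signal means miR-122 activation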

Structure (SMILES)	outcome
CO[C@H]1CN(C)C(=O)c2cc(NC(C)=O)ccc2OC[C@@H](C)N(C(=O)CC2CC2)C[C@H]1C	inactive
CCCNC(=O)C[C@H]1CC[C@H]2[C@@H](COc3ccc(NC(=O)c4cc(F)cc(F)c4)cc3C(=O)N2C)O1	inactive
COC(=O)C[C@H]1CC[C@@H]2[C@@H](COc3ccc(NC(=O)c4cnccn4)cc3C(=O)N2C)O1	inactive
